The text below walks through data of PubChem BioAssay.

SMILES strings stand for the structures. The source made the active and inactive calls.

Test [1] deals with Plasmodium falciparum Sir2 (PF13_0152, Sir2A). As to the kind of experiment: Plasmodium falciparum Sir2A binding compounds – biochemical, small-molecule microarray, 635 nm fluorescence, primary screen (AID 1098).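 Further: score merges spot fluorescence intensity with its signal-to-noise ratio.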 The note with it: fluorescence 635 nm, higher = more signal.
The nature of test [2]: probe aDKK1 binding to arrayed compounds – biochemical, biotinylated probe, 635/667 nm fluorescence, primary screen (AID 1099).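 Further: score merges 667nm spot fluorescence with signal to noise across triplicate slides.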 The note with it: small-molecule microarray, higher = more signal.
Test [3] can be described thus: probe aCHRDL2 binding to arrayed compounds – biochemical, biotinylated probe, 635/667 nm fluorescence, primary screen (AID 1100). The note with it: small-molecule microarray, higher = more signal.
Test [4] in a line: change in splice reporter luminescence, either direction, cell-based, HEK293, spliceosome inhibition project, primary screen (AID 1101).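 Further: HEK293 cells carrying a splicing-competent luciferase reporter gene; test concentration not given here.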 Conditions: HEK293 splicing luciferase reporter, 24 h, higher = more signal, called active from +8 up or from −8 down. On the technique in general: A reporter such as luciferase makes a cellular process visible.
In test [5] the target is Fibroblast growth factor 10 (Homo sapiens) (UniProt O15520). The experiment in a line: compounds binding fibroblast growth factor 10 – biochemical, small-molecule microarray, 635 nm fluorescence, primary screen (AID 1102). The note with it: FGF10 binding, fluorescence 635 nm, higher = more signal.
In test [6] the test system is glycogen synthase kinase-3 (GSK3A per assay name; protocol says GSK3B). The experiment in a line: compounds binding glycogen synthase kinase-3 – biochemical, small-molecule microarray, 635 nm fluorescence, GSK3A, primary screen (AID 1103). Further: the record names both GSK3A and GSK3B. Conditions: fluorescence 635 nm, higher = more signal.
Test [7] concerns the target Epidermal growth factor receptor (Homo sapiens) (UniProt P00533). As to the kind of experiment: compounds binding epidermal growth factor receptor – biochemical, small-molecule microarray, 635 nm fluorescence, primary screen (AID 1104).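 Further: score merges 667 nm emission intensity with spot signal to noise over triplicate slides.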 The note with it: EGFR binding, higher = more signal.
Test [8] has as its target Follistatin-related protein 3 (Homo sapiens) (UniProt O95633). The experiment in a line: compounds binding follistatin-related protein 3 – biochemical, small-molecule microarray, 635 nm fluorescence, primary screen (AID 1105).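 Further: score merges emission near 667 nm and signal to noise per printed spot across three slides.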 The note with it: FSTL3 binding, higher = more signal.
Test [9] deals with Dickkopf-related protein 1 (Homo sapiens) (UniProt O94907). The experiment in a line: small molecules binding DKK1 protein – biochemical, small-molecule microarray, 635 nm fluorescence scan, primary screen (AID 1106).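 Further: score merges emission near 667 nm with signal to noise over three replicate slides.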 Conditions: higher = more signal.
The subject of test [10] is Inhibin beta A chain (activin A). The experiment in a line: small molecules binding activin A – biochemical, small-molecule microarray, 635 nm fluorescence scan, primary screen (AID 1107).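 Further: mouse activin A protein probed at 4.33 µg/mL on printed slides; score merges bound-protein fluorescence near 667 nm with spot signal-to-noise.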 The note with it: INHBA, higher = more signal.
In test [11] the test system is Human papillomavirus type 1a protein E7 (residues 44-93). The experiment in a line: small molecules binding HPV E7 44-93 – biochemical, small-molecule microarray, residues 44-93, 635 nm fluorescence, primary screen (AID 1108).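 Further: E7 fragment applied at 1 µg/mL in TBST for 1 h at 4 C; score combines spot fluorescence with its signal to noise ratio.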 The note with it: fluorescence 635 nm, higher = more signal.
A short description of test [12]: hepatitis C replication reporter changes, two-sided – Huh7 cells, luciferase reporter, HCV replication inhibitor project, primary screen (AID 1109).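 Further: huh7 hepatoma cells harbouring a luciferase neomycin HCV replicon reporter; luciferase luminescence as measure of HCV replicon replication; test concentration not given here.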 Conditions: Huh7 HCV replicon luciferase reporter, 48 h; higher = more signal.
For test [13], the target named is Left-right determination factor 2 (Homo sapiens) (UniProt O00292). The experiment in a line: small molecules binding LEFTY2 protein – biochemical, small-molecule microarray, 635 nm fluorescence scan, primary screen (AID 1110). Conditions: higher = more signal.
The target of test [14] is Calmodulin-1 (Homo sapiens) (UniProt P0DP23). The experiment in a line: small molecules binding calmodulin-1 with EGTA – biochemical, small-molecule microarray, Cy5-labelled CALM1, profiling panel (AID 1111).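 Further: labelled calmodulin applied in Tris saline Tween buffer holding calcium plus EGTA and DTT.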 The note with it: Cy5-CALM1 binding fluorescence, higher = more signal.
Test [15] shares this target. As to the kind of experiment: small molecules binding Ca-loaded calmodulin-1 – biochemical, small-molecule microarray, Cy5-labelled CALM1, plus calcium, artefact control for SMM control-protein annotation, profiling panel (AID 1112).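 Further: score merges spot fluorescence with signal to noise from triplicate slides.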 Conditions: Cy5-CALM1 binding fluorescence, higher = more signal.
The nature of test [16]: probe aWnt5a binding to arrayed compounds – biochemical, biotinylated probe, 635/667 nm fluorescence, primary screen (AID 1113).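 Further: score merges 667 nm fluorescence intensity with signal-to-noise per printed feature.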 The note with it: small-molecule microarray, higher = more signal.
Test [17] is described as follows: probe aShh binding to arrayed compounds – biochemical, biotinylated probe, 635/667 nm fluorescence, primary screen (AID 1114).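 Further: probe is biotin-labelled aShh protein from a stem cell growth factor screen; measures binding of labelled protein to compounds printed on the slide; score merges feature fluorescence at 667 nm with signal-to-noise.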 Conditions: small-molecule microarray, higher = more signal.
Test [18] can be described thus: probe aNog binding to arrayed compounds – biochemical, biotinylated probe, 635/667 nm fluorescence, primary screen (AID 1115).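 Further: probe is biotinylated aNog protein used at 0.15 µg/mL for 1 h at 4 C; z-score combines 667 nm fluorescence of each spot with its signal to noise.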 The note with it: small-molecule microarray, higher = more signal.
Test [19] has as its target Torsin-1A-interacting protein 1 (Homo sapiens) (UniProt Q5JTV8). As to the kind of experiment: compound microarray binding of lysate hLAP1 – cell lysate, small-molecule microarray, COS7 lysate, 635/667 nm fluorescence, primary screen (AID 1116). Conditions: 635 nm fluorescence, higher = more signal.
Test [20] has as its target Alpha-bungarotoxin (Bungarus multicinctus) (UniProt P60615). The experiment in a line: compounds binding labelled alpha-BTX control protein – biochemical, small-molecule microarray, Alexa647 label, 635/667 nm fluorescence, artefact control for SMM control protein annotation, profiling panel (AID 1117). The note with it: alpha-BTX-A647 binding fluorescence, higher = more signal.

Chain of Fibroblast growth factor 10 (Homo sapiens) (O15520 whole entry, looked up): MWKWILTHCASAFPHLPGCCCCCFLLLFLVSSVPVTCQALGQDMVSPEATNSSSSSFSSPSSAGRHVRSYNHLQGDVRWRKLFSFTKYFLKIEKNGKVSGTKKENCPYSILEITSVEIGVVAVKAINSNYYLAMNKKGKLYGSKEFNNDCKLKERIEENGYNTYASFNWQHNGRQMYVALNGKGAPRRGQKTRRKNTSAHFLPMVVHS
Chain of Left-right determination factor 2 (Homo sapiens) (O00292 whole entry, looked up): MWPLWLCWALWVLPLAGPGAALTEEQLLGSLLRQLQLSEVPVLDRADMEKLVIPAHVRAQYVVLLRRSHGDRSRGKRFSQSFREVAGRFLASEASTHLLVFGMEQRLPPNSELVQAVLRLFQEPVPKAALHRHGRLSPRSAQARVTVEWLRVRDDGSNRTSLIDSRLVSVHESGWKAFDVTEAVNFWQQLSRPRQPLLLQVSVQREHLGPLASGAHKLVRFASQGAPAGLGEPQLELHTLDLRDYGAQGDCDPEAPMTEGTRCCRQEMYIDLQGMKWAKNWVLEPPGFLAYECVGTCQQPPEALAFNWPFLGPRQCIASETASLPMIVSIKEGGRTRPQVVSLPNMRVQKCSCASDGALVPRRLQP
Chain of Follistatin-related protein 3 (Homo sapiens) (O95633 whole entry, looked up): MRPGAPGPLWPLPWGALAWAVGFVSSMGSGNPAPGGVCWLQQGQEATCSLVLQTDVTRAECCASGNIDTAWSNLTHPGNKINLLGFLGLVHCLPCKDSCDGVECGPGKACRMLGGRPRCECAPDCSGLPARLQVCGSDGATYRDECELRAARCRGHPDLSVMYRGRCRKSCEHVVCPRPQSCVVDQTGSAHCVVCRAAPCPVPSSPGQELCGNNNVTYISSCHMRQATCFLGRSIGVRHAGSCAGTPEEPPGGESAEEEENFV
Chain of Alpha-bungarotoxin (Bungarus multicinctus) (P60615 whole entry, looked up): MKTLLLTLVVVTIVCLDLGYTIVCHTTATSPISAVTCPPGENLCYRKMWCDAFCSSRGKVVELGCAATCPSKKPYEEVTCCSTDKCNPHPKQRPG
Chain of Dickkopf-related protein 1 (Homo sapiens) (O94907 whole entry, looked up): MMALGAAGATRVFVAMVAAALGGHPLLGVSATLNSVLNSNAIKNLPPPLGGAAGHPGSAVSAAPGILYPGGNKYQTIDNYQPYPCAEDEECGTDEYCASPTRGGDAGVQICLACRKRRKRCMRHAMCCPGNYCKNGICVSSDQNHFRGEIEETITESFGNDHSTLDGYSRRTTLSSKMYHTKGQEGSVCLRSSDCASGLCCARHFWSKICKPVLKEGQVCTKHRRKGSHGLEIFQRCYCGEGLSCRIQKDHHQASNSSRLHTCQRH
Chain of Epidermal growth factor receptor (Homo sapiens) (P00533 whole entry, looked up): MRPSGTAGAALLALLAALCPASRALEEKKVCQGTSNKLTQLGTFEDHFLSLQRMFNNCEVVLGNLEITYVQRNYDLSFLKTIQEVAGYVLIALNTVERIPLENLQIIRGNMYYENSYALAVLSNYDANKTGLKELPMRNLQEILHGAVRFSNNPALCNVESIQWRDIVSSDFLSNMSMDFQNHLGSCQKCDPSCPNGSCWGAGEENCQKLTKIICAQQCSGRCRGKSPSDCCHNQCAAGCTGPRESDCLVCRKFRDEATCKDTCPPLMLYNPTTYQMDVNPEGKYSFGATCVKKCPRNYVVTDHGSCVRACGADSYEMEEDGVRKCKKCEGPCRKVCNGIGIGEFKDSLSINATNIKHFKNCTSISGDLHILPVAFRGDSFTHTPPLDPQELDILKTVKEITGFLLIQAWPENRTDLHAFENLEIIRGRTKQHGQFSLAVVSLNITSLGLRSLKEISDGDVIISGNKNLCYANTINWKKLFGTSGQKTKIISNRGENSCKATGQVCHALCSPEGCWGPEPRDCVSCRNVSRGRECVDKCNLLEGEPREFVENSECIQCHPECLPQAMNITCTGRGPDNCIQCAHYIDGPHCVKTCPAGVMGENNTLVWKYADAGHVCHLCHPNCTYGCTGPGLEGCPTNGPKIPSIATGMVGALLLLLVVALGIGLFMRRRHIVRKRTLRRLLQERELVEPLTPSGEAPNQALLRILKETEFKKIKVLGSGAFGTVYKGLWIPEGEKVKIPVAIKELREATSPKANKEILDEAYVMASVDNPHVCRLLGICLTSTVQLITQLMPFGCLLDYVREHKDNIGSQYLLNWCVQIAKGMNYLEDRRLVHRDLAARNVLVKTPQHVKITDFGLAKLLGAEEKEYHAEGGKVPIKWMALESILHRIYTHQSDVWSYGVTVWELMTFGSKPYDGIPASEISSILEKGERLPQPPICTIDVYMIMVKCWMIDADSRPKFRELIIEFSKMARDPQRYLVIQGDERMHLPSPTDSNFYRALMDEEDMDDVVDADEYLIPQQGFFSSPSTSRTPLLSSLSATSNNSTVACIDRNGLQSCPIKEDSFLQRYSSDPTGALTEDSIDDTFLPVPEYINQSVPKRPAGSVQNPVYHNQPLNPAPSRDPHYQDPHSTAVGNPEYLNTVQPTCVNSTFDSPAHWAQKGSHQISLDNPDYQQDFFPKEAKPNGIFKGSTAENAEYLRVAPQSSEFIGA
Chain of Torsin-1A-interacting protein 1 (Homo sapiens) (Q5JTV8 whole entry, looked up): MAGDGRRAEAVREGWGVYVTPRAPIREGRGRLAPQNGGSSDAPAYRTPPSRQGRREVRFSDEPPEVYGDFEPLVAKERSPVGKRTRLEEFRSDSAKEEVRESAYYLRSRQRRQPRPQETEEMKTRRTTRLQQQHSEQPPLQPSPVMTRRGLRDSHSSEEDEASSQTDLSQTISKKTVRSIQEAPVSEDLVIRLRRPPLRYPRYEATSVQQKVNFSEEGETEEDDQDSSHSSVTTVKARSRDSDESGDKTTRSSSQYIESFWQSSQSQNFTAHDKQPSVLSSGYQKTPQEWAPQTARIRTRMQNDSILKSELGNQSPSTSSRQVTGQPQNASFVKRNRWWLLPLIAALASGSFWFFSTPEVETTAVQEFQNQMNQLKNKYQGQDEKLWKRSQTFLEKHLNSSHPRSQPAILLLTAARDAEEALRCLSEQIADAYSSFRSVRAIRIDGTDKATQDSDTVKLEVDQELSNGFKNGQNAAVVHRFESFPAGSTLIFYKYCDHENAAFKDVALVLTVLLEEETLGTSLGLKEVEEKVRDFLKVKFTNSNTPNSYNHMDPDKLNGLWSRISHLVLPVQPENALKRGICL

Regarding `COC(=O)[C@@]1(Cc2ccc(F)cc2)[C@H]2c3cc(C(=O)N4CCCC4)n(CCF)c3C[C@H]2CN1C(=O)c1ccccc1`, the composite z-score is 1.62 in test [1]; 1.98 in test [2]; 1.02 in test [3]; 0.876 in test [5]; 0.306 in [6]; -0.0069 in test [7]. The composite z-score in test [8] is 0.418; in [9], 0.555; in [10] it was 1.03; in test [11], 1.13; in [13] it was -0.359; in test [14], 2.74. In addition, the composite z-score in [15] turned out to be 1.32; in test [16] it was 1.04; in test [17], 1.79; in test [18] it was 2.99; in test [19], 2.42; in test [20], 0.602. The figures for the z-score in test [4] and in test [12] were -1.72 (inactive) and -1.43, respectively.
`NC(N)=NCc1cn(CCc2c[nH]c3ccccc23)nn1`: the composite z-score was 0.689 in test [1]; 0.0191 in [2]; -0.865 in test [3]; 0.479 in [5]; 1.18 in [6]; 0.699 in test [7]. The composite z-score is 1.12 in [8]; 1.6 in test [9]; 0.307 in test [10]; 0.712 in [11]; 1.23 in test [13]; -0.732 in [14]. The composite z-score in test [15] was -1; in [16] it was -0.114; in test [17] it was 0.0141; in [18], -0.158; in [19], 0.615; in test [20], 0.755. The results for the z-score in test [4] and in [12] were -0.443 (inactive) and -1.66, respectively.
Take `C=C(C(=O)CC[C@H](OC(C)=O)c1cccc(OCCO)c1)C(C)C`: the composite z-score was -0.382 in [1]; -0.352 in test [2]; -0.115 in test [3]; -0.924 in test [5]; -1.24 in [6]; -1.31 in test [7]. The composite z-score in [8] is -0.835; in test [9] it was -1.07; in test [10], 0.0244; in test [11], -0.521; in test [13] it was -0.728; in test [14], -0.765. The composite z-score in test [15] was -0.608; in test [16] it was -0.206; in test [17] it was -0.117; in [18], -0.107; in test [19], -0.397; in [20], 1.98. The results for the z-score in [4] and in [12] were 0.143 (inactive) and -1.01, respectively.
In the case of `CN(C)CCCNC(=O)[C@@]1(C)c2ccccc2C(=O)N(Cc2cc(C(F)(F)F)cc(C(F)(F)F)c2)[C@H]1c1ccc(CO)cc1`, the composite z-score is 1.01 in [1]; 0.202 in test [2]; 0.0634 in [3]; -0.753 in test [5]; -0.477 in [6]; -1.9 in test [7]. Besides, the composite z-score in [8] was -1.14; in [9], -0.992; in test [10] it was -1.34; in test [11] it was -0.488; in [13], -1.31; in [14], 0.139. In addition, the composite z-score is 0.0751 in test [15]; -0.118 in [16]; -0.134 in [17]; -0.484 in test [18]; -0.54 in test [19]; -0.779 in [20]. For the same compound, the z-score in test [4] is -1.24 (inactive); in test [12] it was -1.85.
`CC(C)C[C@@H]1NC(=O)[C@H]2C[C@@H](C(=O)NCCCCCC[N+](C)(C)C)[C@@H](c3cccc(OCCO)c3)N2C1=O`: the composite z-score was 1.14 in test [1]; -0.231 in [2]; -0.0365 in test [3]; 0.293 in test [5]; 0.661 in [6]; 0.109 in [7]. The composite z-score was 0.504 in test [8]; 0.438 in test [9]; 0.682 in test [10]; -0.209 in test [11]; 0.538 in [13]; -0.432 in test [14]. Also, the composite z-score in [15] is -0.738; in [16], -0.152; in test [17], -0.0035; in [18] it was -0.378; in [19], 0.501; in test [20], 0.0962. Further, the figures for the z-score in test [4] and in test [12] were -0.713 (inactive) and 1.79, respectively.
